Hit rate of the full screen: of about 360,000 compounds, about 3,900 (1.1%) were called active. The sample as a whole holds a higher share of actives than the screen did. Unmarked numbers belong to inactive results.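 How the source made its calls: active means mean replicate inhibition score of at least 50 and every replicate individually at or above 50; inconclusive means only one of the two criteria met; inactive means mean below 50 and not all replicates reaching 50.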
Test: inhibitors of HIV-1 Env-driven cell-cell fusion, primary screen, HeLa-JRFL effector, CEM21 target cells, luciferase (AID 651610);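 further: 0% = plate neutral controls and 100% = maraviroc near 300 nM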
Details: hits give high values; at 16.7 µM unless noted
`C[C@H](CO)N1C[C@H](C)[C@@H](CN(C)S(=O)(=O)c2cccs2)OCCCC[C@H](C)Oc2ccc(NS(=O)(=O)c3ccccc3)cc2C1=O` showed an inhibition of -0.163%.
Work on `CC(=O)c1ccc(S(=O)(=O)N2CCC3(CC2)OCCO3)cc1` yielded an inhibition of -7.27% [at 12.3 µM].
For `C[C@@H]1CN([C@@H](C)CO)C(=O)c2cc(-c3cncnc3)cnc2O[C@H]1CN(C)C(=O)c1cccc(F)c1`, the inhibition was -6.88%.
Work on `NS(=O)(=O)c1ccc2nc(NC(=O)C3=COCCO3)sc2c1` yielded an inhibition of -13.9% [at 12.3 µM].
Work on `C[C@@H]1CN([C@H](C)CO)C(=O)c2cc(-c3ccccc3F)cnc2O[C@H]1CN(C)C(=O)NC1CCCCC1` yielded an inhibition of -1.88%.
Work on `C[C@H]1CN([C@@H](C)CO)C(=O)c2cc(-c3cccnc3)cnc2O[C@@H]1CN(C)C(=O)C1CC1` yielded an inhibition of 1.19%.
Work on `Cc1cccc([C@@H]2[C@@H]3C(=O)N(Cc4ccccc4)C(=O)[C@@H]3[C@]3(Cc4ccc(Cl)cc4)C(=O)N(c4cccc(Cl)c4)C(=O)N23)c1` yielded an inhibition of -14.5% [at 12.3 µM].
`CNC[C@@H]1Oc2c(NC(=O)Nc3ccc(OC)cc3)cccc2C(=O)N([C@@H](C)CO)C[C@@H]1C` showed an inhibition of 5.18%.
For `Cc1ccc(S(=O)(=O)Nc2ccc3ncccc3c2)cc1`, the inhibition was 60.8% [at 12.3 µM] (active).
Compound `COc1ccc(-c2cnc3c(c2)C(=O)N([C@H](C)CO)C[C@H](C)[C@H](CN(C)S(=O)(=O)c2ccccc2)O3)cc1` has an inhibition of 11.4%.
With `Cc1c(C(=O)Nc2cccc(S(=O)(=O)N3CCOCC3)c2)oc2ccccc12` the inhibition was 60.5% [at 12.3 µM] (active).
With `Cc1ccc(S(=O)(=O)N(C)C[C@@H]2OCCCC[C@H](C)Oc3ccc(NS(=O)(=O)c4cn(C)cn4)cc3C(=O)N([C@H](C)CO)C[C@@H]2C)cc1` the inhibition was -30.7%.
In the case of `CC(Oc1ccc(-c2ccccc2)c(F)c1)c1ccn(S(=O)(=O)c2cccc3ccccc23)n1` (stereo not given), the inhibition is reported as 58.1% [at 12.3 µM] (active).
`N#C[C@H]1[C@H](c2ccc(C#Cc3ccc(F)cc3)cc2)[C@@H](CO)N1C(=O)C1CCCC1` showed an inhibition of 10.1%.
Compound `COc1ccc(NC(=O)Nc2ccc3c(c2)C(=O)N([C@H](C)CO)C[C@@H](C)[C@@H](CN(C)C(=O)NC(C)C)OCCCC[C@H](C)O3)cc1` has an inhibition of -15.9%.
For `CC(C)(C)NC(=O)C(CCc1ccccc1)n1c(=O)c(-c2ccccc2)nc2ccccc21` (stereo not given), the inhibition was 20.1% [at 12.3 µM].
`COc1cc(/C=C(/NC(=O)c2ccc(Cl)cc2Cl)C(=O)O)cc(OC)c1OC` showed an inhibition of 4.88% [at 12.3 µM].
Work on `O=S(=O)(NCc1ccccc1)c1ccc(S(=O)(=O)N2CCCC2)cc1` yielded an inhibition of -8.09% [at 12.3 µM].
In the case of `O=C(COc1cc(Cl)c(Cl)cc1Cl)NCCc1ccccn1`, the inhibition is reported as -1.39% [at 12.3 µM].
With `C[C@@H]1CN([C@H](C)CO)C(=O)c2cc(C#CC3CCCCC3)cnc2O[C@@H]1CN(C)C(=O)NC1CCCC1` the inhibition was 10.8%.
In the case of `COc1ccccc1CNC(=O)C[C@H]1C[C@@H]2c3cc(NC(=O)c4ccc5c(c4)OCO5)ccc3O[C@@H]2[C@H](CO)O1`, the inhibition is reported as 4.06%.
In the case of `CCc1ccc(OCC(=O)NCC(c2ccc(Cl)cc2)N2CCCCC2)cc1` (stereo not given), the inhibition is reported as 73.9% [at 12.3 µM] (active).
`Cc1noc(C)c1NC(=O)N(C)C[C@H]1OCCCC[C@@H](C)Oc2ccc(NS(=O)(=O)c3ccc(Cl)cc3)cc2C(=O)N([C@@H](C)CO)C[C@H]1C` showed an inhibition of -65.1%.
Work on `COc1ccc(S(=O)(=O)N(C)C[C@H]2Oc3ccc(NC(=O)Nc4ccccc4)cc3CC(=O)N([C@H](C)CO)C[C@@H]2C)cc1` yielded an inhibition of -2.93%.
In the case of `CC12C(=O)N(c3ccccc3)C(=O)C1C(c1ccccc1)N1CCCN12` (stereo not given), the inhibition is reported as 6.12% [at 12.3 µM].
With `CC1CCN(C(=O)c2ncn3c2C(=O)N[C@@H](C)C3)CC1` the inhibition was 131% [at 12.3 µM] (active).
Compound `C=CCOCCN(C)C1=NS(=O)(=O)c2ccccc21` has an inhibition of 1.56% [at 12.3 µM].
`CCC(C(=O)NC(C)(C)C)n1c(-c2ccccc2)nc2ccccc21` (stereo not given) gave an inhibition of -10.4% [at 12.3 µM].
In the case of `CCC(=O)N1C[C@H](C)[C@@H](OC)CN(C)C(=O)c2cc(NC(=O)c3cnccn3)ccc2OC[C@@H]1C`, the inhibition is reported as -0.896%.
Compound `CC(=O)Nc1ccc(S(=O)(=O)N2CCN(C3CCCCCCC3)CC2)cc1` has an inhibition of -36.4% [at 12.3 µM].
For `CCN(CC)CCN(C(=O)c1cc(Cl)sc1Cl)c1nc2cc3c(cc2s1)OCO3`, the inhibition was 71.9% [at 12.3 µM] (active).
In the case of `C[C@H]1CN([C@@H](C)CO)S(=O)(=O)c2ccc(Br)cc2O[C@H]1CN(C)Cc1ccccn1`, the inhibition is reported as 16.3%.
`CNC(=O)C[C@@H]1CC[C@H]2[C@H](COc3ccc(NC(=O)c4cccc(OC)c4)cc3C(=O)N2C)O1` showed an inhibition of -18.7%.
`C[C@@H]1CN([C@H](C)CO)S(=O)(=O)c2ccc(C#CCN(C)C)cc2O[C@@H]1CN(C)C` gave an inhibition of 5.39%.
`CO[C@H]1CN(C)C(=O)c2cc(NC(=O)NC(C)C)ccc2OC[C@@H](C)NC[C@@H]1C` gave an inhibition of -14%.
Work on `COc1ccccc1S(=O)(=O)N(C)C[C@@H]1Oc2cc(C#CCC3CCCC3)ccc2S(=O)(=O)N([C@H](C)CO)C[C@H]1C` yielded an inhibition of 34.8%.
For `CCCCCCCCN1C(=O)[C@@H](CC(=O)NCCCC)C[C@@]2(C(=O)OC)C1=C[C@H](C(C)(C)C)O[C@@H]2C`, the inhibition was 39.6% [at 12.3 µM].
In the case of `CCOc1ccc(NC(=O)CC2C(=O)N(c3ccccc3)C(=O)N2CCOC)cc1` (stereo not given), the inhibition is reported as -3.16% [at 12.3 µM].
Work on `COc1ccccc1CC1(C)C(=O)Nc2ccc(OC(F)(F)F)cc21` (stereo not given) yielded an inhibition of 5.2% [at 12.3 µM].
`Cc1noc(C)c1S(=O)(=O)Nc1ccc2c(c1)C(=O)N([C@H](C)CO)C[C@@H](C)[C@@H](CN(C)C(=O)C1CCCCC1)OCCCC[C@@H](C)O2` showed an inhibition of 2.09%.
For `CCOC(=O)c1c(C)[nH]c2c1-c1ccccc1C(=O)C2=O`, the inhibition was 58.9% [at 12.3 µM] (active).
In the case of `C[C@@H]1CN([C@H](C)CO)C(=O)c2cc(C#CC3CCCC3)cnc2O[C@@H]1CN(C)C(=O)C1CCC1`, the inhibition is reported as -5.58%.
Compound `C[C@@H]1CN([C@@H](C)CO)C(=O)c2cc(NC(=O)Nc3ccc4c(c3)OCO4)ccc2O[C@@H]1CN(C)C(=O)Nc1ccc2c(c1)OCO2` has an inhibition of 16%.
For `COc1ccc(CCN2C(=O)N(c3ccc(OC)cc3)C(=O)C2CC(=O)Nc2ccc(OC)cc2)cc1` (stereo not given), the inhibition was 9.15% [at 12.3 µM].
With `C[C@H]1CN([C@@H](C)CO)S(=O)(=O)c2ccc(C3=CCCC3)cc2O[C@@H]1CN(C)Cc1ccccc1` the inhibition was 18.3%.
`COc1cccc(-c2cnc3c(c2)C(=O)N([C@H](C)CO)C[C@@H](C)[C@H](CN(C)Cc2ccc(F)cc2)O3)c1` gave an inhibition of 7.73%.
`C[C@@H]1CN([C@@H](C)CO)C(=O)Cc2cc(NS(=O)(=O)c3ccc(Cl)cc3)ccc2O[C@H]1CN(C)CC1CCCCC1` gave an inhibition of 32.1%.
Work on `C[C@H](CO)N1C[C@H](C)[C@@H](CN(C)C(=O)C2CC2)Oc2cc(C#CC(C)(C)O)ccc2S1(=O)=O` yielded an inhibition of -33.6%.
Compound `C[C@@H]1CN([C@H](C)CO)C(=O)c2cc(NC(=O)Nc3ccccc3)ccc2O[C@@H](C)CCCCO[C@H]1CN(C)Cc1ccc(C(F)(F)F)cc1` has an inhibition of 5.92%.
For `c1ccc(Cc2c(-c3ccco3)nc3c4ccccc4ccn23)cc1`, the inhibition was 65.9% [at 12.3 µM] (active).
In the case of `CCc1ccc(CN(C)C(=O)CCc2nnc(-c3ccc(-c4ccccc4)cc3)o2)nc1`, the inhibition is reported as 55.8% [at 12.3 µM] (active).
Work on `Cc1ccc(S(=O)(=O)N[C@@H]2CC[C@@H](CC(=O)O)O[C@@H]2CO)cc1` yielded an inhibition of 7.43%.
For `COc1ccc2cc(C3=CC(=O)C[C@H](c4ccc5c(c4)OCO5)C3)ccc2c1`, the inhibition was -8.67% [at 12.3 µM].
For `CN1CCn2cnc(C(=O)NCC(=O)OC(C)(C)C)c2C1=O`, the inhibition was 2.91% [at 12.3 µM].
`COC(=O)CN(C(=S)Nc1ccc(Cl)cc1)C1CC(=O)N(c2ccc(OC)cc2)C1=O` (stereo not given) showed an inhibition of -3.79% [at 12.3 µM].
Compound `COc1ccc(NCCc2ccccn2)cc1` has an inhibition of -6.27% [at 12.3 µM].
`O=C(CSc1ncnc2scc(-c3ccccc3)c12)NCc1ccc2c(c1)OCO2` gave an inhibition of 22.4% [at 12.3 µM].
`C[C@@H]1CN([C@@H](C)CO)C(=O)c2cc(NC(=O)C3CCCCC3)ccc2O[C@@H](C)CCCCO[C@H]1CN(C)C(=O)CCC(F)(F)F` showed an inhibition of 7.33%.
Work on `CSCCC(NC(=O)c1ccccc1)C(=O)N1CCN(Cc2ccc(Cl)cc2)CC1` (stereo not given) yielded an inhibition of 11.5% [at 12.3 µM].
In the case of `NC(Cc1ccc(F)cc1)c1csc(Nc2nncc3ccccc23)n1` (stereo not given), the inhibition is reported as 58.7% [at 12.3 µM] (active).
With `C[C@H](CO)N1C[C@H](C)[C@H](CN(C)S(C)(=O)=O)Oc2ncc(C3=CCCCC3)cc2C1=O` the inhibition was 10.5%.
Compound `C[C@H]1CN([C@@H](C)CO)C(=O)c2cccc(NS(=O)(=O)c3ccc(F)cc3)c2O[C@@H]1CN(C)CC1CC1` has an inhibition of -1.23%.
In the case of `COC(=O)C1CCN(C(=O)COC(=O)c2cc(S(=O)(=O)N3CCOCC3)ccc2C)CC1`, the inhibition is reported as 72.4% [at 12.3 µM] (active).
For `Cc1cc(C)c2cc(CN(Cc3nnnn3Cc3ccc(F)cc3)C3CCCC3)c(=O)[nH]c2c1`, the inhibition was 84.5% [at 12.3 µM] (active).
Compound `C[C@@H]1CCCCO[C@@H](CN(C)Cc2ccc(C(F)(F)F)cc2)[C@@H](C)CN([C@H](C)CO)C(=O)c2cc(NC(=O)Nc3ccccc3)ccc2O1` has an inhibition of 9.84%.

From PubChem BioAssay AID651610 (Broad Institute, 2012)
